# Screening data from PubChem BioAssay.
# BCR signal inh = chronic active BCR signaling inhibition; Potency, µM (titrated, usually from 46.1 µM), actives largely listed as inhibitors; ABC-DLBCL IkBa-CBG/CBR reporter, luminescence ratio, 4 h; 340,000 tested, 0.05% active; active = well fitted inhibition curve with a large enough effect in the signal ratio, with a control signal flat, not every such curve was filed as active; inconclusive = small, poorly fitted or top-dose-only effect, or effect the other way, or a change in a side signal; the % refers to the signal ratio
#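 TMD8 human ABC-DLBCL cells with doxycycline-inducible IκBα–green luciferase fusion and unfused red luciferase, in 0.5% FBS medium; compounds up to 46 uM, 4 h at 37C. Green/red luminescence ratio, filter-overlap corrected, fitted to concentration-response curves.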
# SW480 rereplic = induces DNA re-replication in SW480 colon adenocarcinoma cells | Potency, µM (titrated, usually from 46.1 µM), most hits filed as activators | AID 624297 | 340,000 tested, 1.8% active | SW480 DNA re-replication, Hoechst DNA content imaging, 48 h; note: nearly all actives have a fitted effect of over 55% in size
#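 Image-based read-out: total Hoechst fluorescence of nuclei (405 nm excitation, 500-530 nm emission), with hits raising the fraction of high-intensity nuclei. SW480 colon cells incubated 48 hr with compounds at 37 C.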
# MCF10A rerep = induces DNA re-replication in MCF 10a normal breast cells; MCF 10A DNA re-replication, Hoechst nuclear intensity, 48 h; 350,000 tested, 2.9% active; Potency, µM (top dose mostly 46.1 µM), most hits filed as activators; note: nearly all actives have a fitted effect of over 50% in size
# DT40 TDP1 CPT = growth inhibition of DT40 Tdp1-/-;hTDP1 cells with camptothecin (screen for TDP1 inhibitors); chicken DT40 Tdp1-/-;hTDP1 cells + 20 nM CPT, ATP luminescence, 48 h; Potency, µM (top dose mostly 46.2 µM), usual class: inhibitors; AID 686979; 420,000 tested, 12% active; note: nearly all actives have a fitted effect of over 55% in size
#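 Chicken DT40 Tdp1-/- cells complemented with human TDP1, 400 cells/well, exposed to compounds plus 20 nM camptothecin for at least 48 h at 37 C; viability read as ATP content by CellTiter-Glo luminescence.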
# IL1B secr inh = inflammasome signaling inhibition, IL-1 beta readout. 360,000 tested, 4.7% active. activity change, % at 57.5 µM. THP-1 LPS/ATP IL-1B secretion, AlphaLISA, 16 h; hits give low values; in the data active = activity change below about -50%; inconclusive = mostly about -30% to -49%
#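 Secreted IL-1B measured by AlphaLISA bead assay after 16 h compound exposure of THP-1 cells; compounds (final up to 57.5 uM) added 1 h before LPS (250 ng/mL) and ATP (1.25 mM) stimulation; lower signal means less secretion.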
# DT40 TDP1 no CPT = qHTS for Inhibitors of human tyrosyl-DNA phosphodiesterase 1 (TDP1): qHTS in cells in absence of CPT | 420,000 tested, 15% active | DT40 Tdp1-/- hTDP1 cells, no CPT, ATP luminescence, 48 h | Potency, µM (highest dose often 46.2 µM), most hits filed as inhibitors; note: nearly all actives have a fitted effect of over 55% in size
#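 No-CPT arm: Tdp1-/-;hTDP1 DT40 cells (400/well) plus compounds, incubated ≥48 hr at 37 °C. Readout CellTiter-Glo luminescence.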
# Hits are given with their value; 0 = inactive; ? = inconclusive; - = no result shown; [ ] = dose if it differs, or a comment. In the library only some 19% were active in any assay of this set; here they are far more common. Unless noted, calls come from the whole dose curve; as a rule, active = well fitted curve in the direction sought with a large enough effect; inconclusive = small, poorly fitted or top-dose-only effect, or another doubt; inactive = no such curve, though single readings can be large; an effect the other way counts as inactive or inconclusive.
SMILES,BCR signal inh,SW480 rereplic,MCF10A rerep,DT40 TDP1 CPT,IL1B secr inh,DT40 TDP1 no CPT
CC(C(=O)NCc1ccc(F)cc1)n1ccc2cc(S(=O)(=O)N3CCCC3)ccc21 (configuration not stated),0,0,0,?,0,?
COc1ccc(-c2nc3sc(CCNC(=O)c4ccc(C(C)(C)C)cc4)c(C)n3n2)cc1,0,-,-,?,-,8.2µM
COc1ccc(C(CNC(=O)c2oc3ccc(Br)cc3c2C)N2CCCCC2)cc1 (configuration not stated),0,0,0,13µM,-82,9.2µM
CCC(CC)c1nc(C(N)=O)c2[nH]c(=O)n(-c3ccc(OC)c(OC)c3)c2n1,?,0,0,0,0,0
O=C1N(CCCl)c2ccc(Br)cc2C12OCCO2,0,0,0,0,0,0
CC(=O)Nc1cccc(C(=O)NC2CCCc3c2cnn3-c2cc(C)cc(C)c2)c1 (configuration not stated),0,0,0,0,0,0
COc1ccc(OC)c(CN2CCC3(CCC(CNC(=O)c4ccco4)O3)CC2)c1 (configuration not stated),-,-,-,0[9.04 µM],-,0
Cc1ccccc1C(=O)/C(C#N)=N/Nc1c(C)n(C)n(-c2ccccc2)c1=O,0,?,0,4.61µM,0,3.66µM
CC(=O)NC(c1cccs1)c1cc(F)c2cccnc2c1O (configuration not stated),?,?,0,-,-,-
CC(=O)Nc1ccccc1OCC(=O)NC(C)c1ccccc1 (configuration not stated),?,0,0,0,0,0
CC(C)Cc1nnc(NC(=O)CCS(=O)(=O)c2ccc(Cl)cc2)s1,0,?,?,21µM,0,?
CCC(C)(C)NC(=O)C(c1ccc(OC)cc1)N(C(=O)CCC(=O)Nc1cc(C)on1)c1ccccc1F (configuration not stated),0,0,0,0,0,0
Cc1ccc(Sc2cnn(-c3ccccc3)c(=O)c2Cl)cc1,?,?,?,?,?,29µM
COc1ccc(N(C)S(=O)(=O)c2cccc(C(=O)OCC(=O)Nc3cc(C)ccc3OC)c2)cc1,-,-,-,0,0,?
COCCCNC(=O)C(=O)Nc1cc2c3c(c1)CCN3C(=O)CC2,0,0,0,0,0,0
CCOC(=O)c1oc2nc(CC(C)C)c3c(c2c1N)CCCC3,0,0,?,23µM,0,23µM
Nn1c(Cc2cccc3ccccc23)nnc1SCc1c(Cl)cccc1Cl,0,0,?,?,0,16.4µM
O=S(=O)(NCC[C@@H]1CC[C@H](NS(=O)(=O)c2cccc(F)c2)[C@@H](CO)O1)c1cccc(F)c1,-,-,-,0,0,?
COc1cc(S(=O)(=O)N2CCCCC2)ccc1NC(=O)c1ccccc1Cl,0,0,0,16µM,0,16µM
Cc1cc(NC(=O)CCN2C(=O)C3C4C=CC(C4)C3C2=O)c2ccccc2n1 (configuration not stated),0,0,0,?,0,21µM
COCCNC(=S)NNC(=O)c1cc(C2CC2)nc2ccccc12,0,0,0,0,0,0
c1ccc(CSc2nc3ncccc3[nH]2)cc1,-,-,-,0,-,?
CC(C)CCN(C(=O)Nc1ccccc1)C(C)c1cccs1 (configuration not stated),?,?,0,21µM,0,18µM
Cc1ccc(N2C(=O)N(CC(=O)Nc3ccc(C)cc3Cl)C(=O)C2C)cc1 (configuration not stated),0,0,0,0,0,0
O=C(Nc1nccs1)C1CCCN(S(=O)(=O)c2cccc3cccnc23)C1 (configuration not stated),?,0,0,?,0,15µM
SMILES,BCR signal inh,SW480 rereplic,MCF10A rerep,DT40 TDP1 CPT,IL1B secr inh,DT40 TDP1 no CPT
COc1cccc(C(=O)N2CCN(Cc3ccc(OC)cc3OC)CC2)c1,0,0,0,0,0,0
COC(=O)COn1c(-n2nc(C)cc2C)nc2ccccc2c1=O,0,0,0,?,0,?
Cc1ccc(NC(=O)C2CCN(C(=O)N3CCOc4ccccc43)CC2)cc1,0,0,0,?,0,?
O=S1(=O)N[C@@H](Cc2ccccc2)COc2cc(N3CC[C@H](O)C3)ccc21,-,-,-,0,0,?
O=C(CNC(=S)NC(=O)c1cccs1)c1ccccc1,?,?,0,16.4µM,0,14.6µM
Cn1c(=O)c2c(ncn2CC(=O)OCC(=O)c2ccc(Cl)cc2)n(C)c1=O,0,0,0,0,0,0
CCOC(=O)CN(C(=O)Cn1nnc(-c2ccc(OC)cc2)n1)C(C(=O)NC1CCCC1)c1ccc(F)cc1 (configuration not stated),0,0,0,?,0,0
O=C(c1cccc2ccccc12)C1CCCN(C(=O)c2ccc(N3CCOCC3)cc2)C1 (configuration not stated),0,?,0,?,?,23µM
CC1(C(=O)NCc2ccccc2Br)CCN1C(=O)CCc1ccc(Cl)cc1Cl (configuration not stated),-,-,-,?,?,0
COc1ccc(CNC(=O)c2sc3nc[nH]c(=O)c3c2C)cc1,-,-,-,0,-,0
CC1CCCCN1CCCNC(=O)c1nn(C)c2c1CSc1ccccc1-2 (configuration not stated),0,0,0,?,0,?
C/C(=N\NC(=O)c1cccnc1)c1ccc(OC2OCCOC2Oc2ccc(/C(C)=N/NC(=O)c3cccnc3)cc2)cc1 (configuration not stated),?,?,0[9.22 µM],?,0,20.6µM
COc1ccc(-c2cc(C)no2)cc1S(=O)(=O)N1CCOc2ccccc21,0,0,0,?,0,18µM
CCn1c(=S)sc2c(=O)n(CC(=O)Nc3ccc(OC)c(Cl)c3)c(C)nc21,0,0,0,?,0,0
Cc1nc2cc(NS(=O)(=O)c3ccccc3F)ccc2s1,0,0,0,0,0,0
Cc1ccccc1NC(=O)c1ccc(F)c(S(=O)(=O)N(C)C2CCCCC2)c1,0,-,-,0,-,?
COc1ccccc1NNC(=O)C(O)(c1ccccc1)c1ccccc1,0,0,?,0,0,0
COc1cccc(CNC(=S)Nc2cc(C)ccc2C)c1,0,0,0,18.4µM,0,25.9µM
COc1cccc2cc(-c3nc4ccccc4[nH]3)c(=O)oc12,?,?,0,0,0,?
Cc1ccc(-c2ccnc(-n3ncc(C(=O)NCCN4CCOCC4)c3C3CC3)n2)o1,-,-,-,21µM,-,0
CCOC(=O)[C@]12CCCC=C1N(CCc1ccc(OC)c(OC)c1)C(=O)[C@H](CC(=O)NCCCN1CCCC1=O)C2,-,-,-,0,0,0
Cc1nc2ccc(-c3nc4ccc(N)cc4[nH]3)cc2[nH]1,?,0,0,2.91µM,0,4.11µM
CCN(CC)CCN(C(=O)Cn1nnc(-c2ccc(C)o2)n1)C(C(=O)NC1CCCC1)c1ccc(F)cc1 (configuration not stated),0,0,0,0,?,?
COC(=O)[C@@]12C[C@@H](CC(=O)NCc3cccc(C(F)(F)F)c3)C(=O)N(Cc3ccc4c(c3)OCO4)C1=CCC(C)(C)C2,-,-,-,?,-71,18µM
COCC1CCCN(C(=O)c2cc(COc3cccc4cccnc34)on2)C1 (configuration not stated),0,0,0,0,0,0
CCOC(=O)C1=CCC(c2ccc(C#N)cc2)N(S(=O)(=O)c2ccc(C)cc2)C1 (configuration not stated),-,-,-,18µM,0,16µM
O=C(c1cccc([N+](=O)[O-])c1)N1CCN(c2ncccn2)CC1,0,0,0,0,0,0
COc1ccccc1NC(=O)c1ccc(Br)c(S(=O)(=O)N2CCCC2)c1,0,?,?,?,0,?
